Test results as given in PubChem BioAssay AID1159580 (chemical genetic matrix, 2015).
The whole screen tested about 5,500 compounds, of which about 2,000 (36%) were called active. Another 18% or so got no clear call; they are omitted. No stated cut-off is given here; in the data, active means normalized growth mostly below about 0.91 (no sharp cut-off); inconclusive means no clear call, values can overlap the other calls; inactive means mostly above about 0.92. The list shows a part of the results.

Experiment: chemical genetic growth profiling, strain panel (AID 1159580);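 further: tested at 20 µM; growth read once vehicle control cultures reached saturation at 30 °C; 1 = growth at the plate median or of vehicle wells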
Details: growth OD

Measured: normalized growth

CC12CCC3C(CC3(C)C)C(C)(CCC1=O)O2 (configuration not stated)
inactive: S. cerevisiae deletion strains, locus YJR043C, strain POL32, stronger effect = lower value 1.01 | S. cerevisiae deletion strains, locus YJR066W, strain TOR1, stronger effect = lower value 0.988 | S. cerevisiae deletion strains, locus YKL009W, strain mrt4, stronger effect = lower value 1.03 | S. cerevisiae deletion strains, locus YKL068W, stronger effect = lower value 1.01 | S. cerevisiae deletion strains, locus YKL085W, strain MDH1 (second series), stronger effect = lower value 1.01 | S. cerevisiae deletion strains, locus YKL085W, strain MDH1, stronger effect = lower value 1.01 | S. cerevisiae deletion strains, locus YKL160W, strain elf1, stronger effect = lower value 1.03 | S. cerevisiae deletion strains, locus YKL190W, strain CNB1, stronger effect = lower value 1.01 | S. cerevisiae deletion strains, locus YKR001C, strain vps1, stronger effect = lower value 1.03 | S. cerevisiae deletion strains, locus YKR026C, strain gcn3, stronger effect = lower value 0.994 | S. cerevisiae deletion strains, locus YKR091W, strain srl3, stronger effect = lower value 0.992 | S. cerevisiae deletion strains, locus YLL001W, strain dnm1, stronger effect = lower value 1.01 | S. cerevisiae deletion strains, locus YLL026W, stronger effect = lower value 0.997 | S. cerevisiae deletion strains, locus YLL041C, strain sdh2, stronger effect = lower value 0.992 | S. cerevisiae deletion strains, locus YLR027C, strain aat2, stronger effect = lower value 1.01 | S. cerevisiae deletion strains, locus YLR039C, strain RIC1, stronger effect = lower value 1.08 | S. cerevisiae deletion strains, locus YLR058C, strain SHM2, stronger effect = lower value 1.02 | S. cerevisiae deletion strains, locus YLR102C, strain apc9, stronger effect = lower value 1.01 | S. cerevisiae deletion strains, locus YLR113W, strain HOG1, stronger effect = lower value 1.04 | S. cerevisiae deletion strains, locus YLR221C, strain rsa3, stronger effect = lower value 1 | S. cerevisiae deletion strains, locus YLR258W, strain gsy2, stronger effect = lower value 0.99 | S. cerevisiae deletion strains, locus YLR262C, strain YPT6 (second series), stronger effect = lower value 0.992 | S. cerevisiae deletion strains, locus YLR268W, strain sec22, stronger effect = lower value 1.03 | S. cerevisiae deletion strains, locus YLR320W, strain mms22, stronger effect = lower value 0.992 | S. cerevisiae deletion strains, locus YLR330W, strain CHS5, stronger effect = lower value 1.02 | S. cerevisiae deletion strains, locus YLR342W, strain FKS1, stronger effect = lower value 0.992 | S. cerevisiae deletion strains, locus YLR357W, strain rsc2, stronger effect = lower value 1.01 | S. cerevisiae deletion strains, locus YLR370C, strain arc18, stronger effect = lower value 1.03 | S. cerevisiae deletion strains, locus YLR371W, strain rom2, stronger effect = lower value 0.982 | S. cerevisiae deletion strains, locus YLR384C, strain iki3, stronger effect = lower value 1 | S. cerevisiae deletion strains, locus YLR418C, strain cdc73, stronger effect = lower value 1.07 | S. cerevisiae deletion strains, locus YML016C, strain PPZ1, stronger effect = lower value 1.01 | S. cerevisiae deletion strains, locus YML032C, strain rad52, stronger effect = lower value 1.02 | S. cerevisiae deletion strains, locus YML120C, strain ndi1, stronger effect = lower value 1 | S. cerevisiae deletion strains, locus YML124C, strain tub3, stronger effect = lower value 1.02 | S. cerevisiae deletion strains, locus YMR058W, strain fet3, stronger effect = lower value 1.02 | S. cerevisiae deletion strains, locus YMR078C, strain ctf18, stronger effect = lower value 1.01 | S. cerevisiae deletion strains, locus YMR125W, strain sto1, stronger effect = lower value 1.02 | S. cerevisiae deletion strains, locus YMR129W, stronger effect = lower value 0.987 | S. cerevisiae deletion strains, locus YMR205C, strain PFK2, stronger effect = lower value 1.01 | S. cerevisiae deletion strains, locus YMR223W, strain ubp8, stronger effect = lower value 1.03 | S. cerevisiae deletion strains, locus YMR231W, strain pep5, stronger effect = lower value 1.01 | S. cerevisiae deletion strains, locus YMR307W, strain GAS1, stronger effect = lower value 1.02 | S. cerevisiae deletion strains, locus YNL067W, strain RPL9B, stronger effect = lower value 1.03 | S. cerevisiae deletion strains, locus YNL071W, strain lat1, stronger effect = lower value 0.999 | S. cerevisiae deletion strains, locus YNL183C, strain NPR1, stronger effect = lower value 0.999 | S. cerevisiae deletion strains, locus YNL209W, strain ssb2, stronger effect = lower value 0.996 | S. cerevisiae deletion strains, locus YNL233W, strain BNI4, stronger effect = lower value 1.04 | S. cerevisiae deletion strains, locus YNL248C, strain rpa49, stronger effect = lower value 1.04 | S. cerevisiae deletion strains, locus YNL250W, strain rad50, stronger effect = lower value 1.05 | S. cerevisiae deletion strains, locus YNL271C, strain bni1, stronger effect = lower value 1.02 | S. cerevisiae deletion strains, locus YNL298W, strain CLA4, stronger effect = lower value 1.02 | S. cerevisiae deletion strains, locus YNL307C, strain MCK1, stronger effect = lower value 1.03 | S. cerevisiae deletion strains, locus YNL322C, strain KRE1 (second series), stronger effect = lower value 0.985 | S. cerevisiae deletion strains, locus YNL322C, strain KRE1, stronger effect = lower value 1.01 | S. cerevisiae deletion strains, locus YNR049C, strain mso1, stronger effect = lower value 0.999 | S. cerevisiae deletion strains, locus YNR052C, strain pop2, stronger effect = lower value 1.04 | S. cerevisiae deletion strains, locus YOL006C, strain TOP1, stronger effect = lower value 1.08 | S. cerevisiae deletion strains, locus YOL012C, strain htz1 0.815 | S. cerevisiae deletion strains, locus YOL147C, strain pex11, stronger effect = lower value 0.996 | S. cerevisiae deletion strains, locus YOR001W, strain rrp6, stronger effect = lower value 0.95 | S. cerevisiae deletion strains, locus YOR061W, strain CKA2, stronger effect = lower value 1.01 | S. cerevisiae deletion strains, locus YOR069W, strain VPS5, stronger effect = lower value 1.02 | S. cerevisiae deletion strains, locus YOR070C, strain gyp1, stronger effect = lower value 1.03 | S. cerevisiae deletion strains, locus YOR080W, strain dia2, stronger effect = lower value 0.989 | S. cerevisiae deletion strains, locus YOR083W, strain WHI5, stronger effect = lower value 1.03 | S. cerevisiae deletion strains, locus YOR106W, strain vam3, stronger effect = lower value 0.998 | S. cerevisiae deletion strains, locus YOR136W, strain idh2, stronger effect = lower value 1.01 | S. cerevisiae deletion strains, locus YOR144C, strain elg1, stronger effect = lower value 1.02 | S. cerevisiae deletion strains, locus YOR184W, strain ser1, stronger effect = lower value 0.997 | S. cerevisiae deletion strains, locus YOR231W, strain MKK1, stronger effect = lower value 1.05 | S. cerevisiae deletion strains, locus YOR265W, strain rbl2, stronger effect = lower value 1.02 | S. cerevisiae deletion strains, locus YOR270C, strain vph1, stronger effect = lower value 1.1 | S. cerevisiae deletion strains, locus YOR290C, strain snf2, stronger effect = lower value 0.975 | S. cerevisiae deletion strains, locus YOR316C, strain cot1, stronger effect = lower value 1.02 | S. cerevisiae deletion strains, locus YPL051W, strain arl3, stronger effect = lower value 1 | S. cerevisiae deletion strains, locus YPL055C, strain LGE1, stronger effect = lower value 1.04 | S. cerevisiae deletion strains, locus YPL078C, strain atp4, stronger effect = lower value 1.02 | S. cerevisiae deletion strains, locus YPL106C, strain sse1, stronger effect = lower value 1.01 | S. cerevisiae deletion strains, locus YPL240C, strain hsp82, stronger effect = lower value 0.994 | S. cerevisiae deletion strains, locus YPL256C, strain CLN2, stronger effect = lower value 1.06 | S. cerevisiae deletion strains, locus YPR119W, strain clb2, stronger effect = lower value 1.02 | S. cerevisiae deletion strains, locus YPR141C, strain kar3, stronger effect = lower value 1.01 | S. cerevisiae deletion strains, locus YPR163C, strain tif3, stronger effect = lower value 1.03 | S. cerevisiae deletion strains, locus YPR167C, strain met16, stronger effect = lower value 1.02 | S. cerevisiae deletion strains, strain wtn01, stronger effect = lower value 1.01 | S. cerevisiae strains, strain wild type, stronger effect = lower value 1.03
